Results taken from the supplement of paper PMC11732987, “Enantioselective OTUD7B fragment discovery through chemoproteomics screening and high-throughput optimisation” (Communications Chemistry, 2025).

What follows are targets tested with ClCC(=O)NC1(CCCC1)C#N (assay: log2 ratio of Biotin-Ahx-Ub-VS probe labelling (compound/DMSO); higher = less target engagement, active = hit call of the paper (q ≤ 0.05, log2 ratio ≤ -1)). Conditions: compound concentration: 50uM; treatment time: 3 h.
Experimental: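 Round 2 competitive ABPP in HEK293T lysate. Compounds were tested at 50 and 200 µM for 3 h, followed by Biotin-Ahx-Ub-VS enrichment and diaPASEF LC-MS/MS. Values are the average log2 ratio (compound/DMSO) from an unpaired t-test (n=3 treated, n=26 DMSO).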

UniProt Q9P275, sequence (Q9P275 whole entry): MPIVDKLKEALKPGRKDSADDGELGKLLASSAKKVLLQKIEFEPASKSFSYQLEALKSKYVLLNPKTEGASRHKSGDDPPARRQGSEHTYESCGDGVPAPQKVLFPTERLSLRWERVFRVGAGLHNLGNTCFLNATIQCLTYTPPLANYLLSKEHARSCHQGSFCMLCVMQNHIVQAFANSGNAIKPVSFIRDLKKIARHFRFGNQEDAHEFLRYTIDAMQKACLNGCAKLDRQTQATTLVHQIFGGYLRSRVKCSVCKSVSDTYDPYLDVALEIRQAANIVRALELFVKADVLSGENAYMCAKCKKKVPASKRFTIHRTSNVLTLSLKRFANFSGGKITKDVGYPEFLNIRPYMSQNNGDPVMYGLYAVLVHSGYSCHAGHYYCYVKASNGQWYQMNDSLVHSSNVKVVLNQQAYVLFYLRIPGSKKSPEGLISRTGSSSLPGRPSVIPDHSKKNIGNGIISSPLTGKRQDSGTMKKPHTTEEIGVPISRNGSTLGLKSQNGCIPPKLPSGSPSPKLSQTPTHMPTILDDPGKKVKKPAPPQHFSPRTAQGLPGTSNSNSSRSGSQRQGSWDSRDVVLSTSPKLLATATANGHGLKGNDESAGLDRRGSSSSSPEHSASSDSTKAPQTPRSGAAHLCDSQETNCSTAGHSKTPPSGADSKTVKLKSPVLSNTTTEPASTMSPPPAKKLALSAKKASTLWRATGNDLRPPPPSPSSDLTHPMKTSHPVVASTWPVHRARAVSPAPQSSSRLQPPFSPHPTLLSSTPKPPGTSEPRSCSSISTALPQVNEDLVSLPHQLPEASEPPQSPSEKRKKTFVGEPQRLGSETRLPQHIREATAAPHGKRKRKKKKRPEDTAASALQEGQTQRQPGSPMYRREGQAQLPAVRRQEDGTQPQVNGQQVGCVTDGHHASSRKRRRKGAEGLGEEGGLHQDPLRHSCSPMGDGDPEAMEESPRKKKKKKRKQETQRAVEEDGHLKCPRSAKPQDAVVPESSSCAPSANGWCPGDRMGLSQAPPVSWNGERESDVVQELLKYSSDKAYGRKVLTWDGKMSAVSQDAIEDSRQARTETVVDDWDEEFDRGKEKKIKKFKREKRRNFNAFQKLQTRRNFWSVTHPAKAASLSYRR
UniProt P40818, sequence (P40818 whole entry): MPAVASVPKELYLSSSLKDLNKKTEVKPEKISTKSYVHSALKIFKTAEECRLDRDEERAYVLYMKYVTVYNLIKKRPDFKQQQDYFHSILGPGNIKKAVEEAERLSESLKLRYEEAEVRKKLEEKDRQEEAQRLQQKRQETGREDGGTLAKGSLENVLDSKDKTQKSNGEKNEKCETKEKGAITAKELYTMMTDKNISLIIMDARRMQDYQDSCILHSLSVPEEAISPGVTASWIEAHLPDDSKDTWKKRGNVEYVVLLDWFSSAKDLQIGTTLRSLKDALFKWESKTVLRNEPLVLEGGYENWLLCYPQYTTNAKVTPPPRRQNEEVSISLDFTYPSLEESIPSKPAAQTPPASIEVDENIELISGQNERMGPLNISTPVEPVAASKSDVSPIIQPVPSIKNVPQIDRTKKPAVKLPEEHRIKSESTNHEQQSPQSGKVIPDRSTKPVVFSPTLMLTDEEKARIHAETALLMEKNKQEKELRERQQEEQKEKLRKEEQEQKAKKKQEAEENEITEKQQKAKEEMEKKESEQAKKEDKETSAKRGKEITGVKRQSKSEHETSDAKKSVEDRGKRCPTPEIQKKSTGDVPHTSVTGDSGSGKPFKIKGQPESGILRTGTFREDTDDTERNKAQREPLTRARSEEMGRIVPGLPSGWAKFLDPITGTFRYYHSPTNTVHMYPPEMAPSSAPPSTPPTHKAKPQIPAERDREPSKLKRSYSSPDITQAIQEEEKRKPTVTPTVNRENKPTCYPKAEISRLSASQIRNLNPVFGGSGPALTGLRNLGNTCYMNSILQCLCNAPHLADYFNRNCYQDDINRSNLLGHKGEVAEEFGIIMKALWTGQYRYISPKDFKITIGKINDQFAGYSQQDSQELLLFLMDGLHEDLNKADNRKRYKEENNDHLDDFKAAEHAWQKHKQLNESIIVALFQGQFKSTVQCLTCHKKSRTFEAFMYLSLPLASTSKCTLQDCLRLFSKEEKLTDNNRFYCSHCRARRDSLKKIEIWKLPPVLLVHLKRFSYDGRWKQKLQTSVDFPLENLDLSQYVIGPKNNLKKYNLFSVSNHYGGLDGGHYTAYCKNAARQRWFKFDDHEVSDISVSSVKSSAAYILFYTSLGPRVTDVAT
UniProt Q70EL2, sequence (Q70EL2 whole entry): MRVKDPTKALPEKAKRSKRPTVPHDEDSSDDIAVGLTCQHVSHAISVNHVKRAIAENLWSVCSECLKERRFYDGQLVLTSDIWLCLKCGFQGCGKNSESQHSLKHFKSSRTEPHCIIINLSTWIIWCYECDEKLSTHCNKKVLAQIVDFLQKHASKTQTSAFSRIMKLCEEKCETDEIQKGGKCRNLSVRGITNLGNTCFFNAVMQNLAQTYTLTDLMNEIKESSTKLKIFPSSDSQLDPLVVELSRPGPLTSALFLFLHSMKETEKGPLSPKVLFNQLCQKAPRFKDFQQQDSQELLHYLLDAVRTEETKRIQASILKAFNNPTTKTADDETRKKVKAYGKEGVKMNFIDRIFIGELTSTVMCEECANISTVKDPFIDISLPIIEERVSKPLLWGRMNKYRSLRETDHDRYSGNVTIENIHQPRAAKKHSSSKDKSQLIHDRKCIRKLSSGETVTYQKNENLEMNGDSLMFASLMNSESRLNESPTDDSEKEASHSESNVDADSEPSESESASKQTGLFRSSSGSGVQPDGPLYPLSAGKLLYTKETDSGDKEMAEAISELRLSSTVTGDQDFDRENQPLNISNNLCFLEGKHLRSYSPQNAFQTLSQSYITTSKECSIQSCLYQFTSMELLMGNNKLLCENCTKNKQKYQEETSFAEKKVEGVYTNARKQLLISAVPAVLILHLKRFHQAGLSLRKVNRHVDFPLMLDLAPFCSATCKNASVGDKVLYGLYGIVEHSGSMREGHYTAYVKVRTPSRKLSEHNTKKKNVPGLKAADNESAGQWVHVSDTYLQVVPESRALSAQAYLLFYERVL
UniProt Q9Y5T5, sequence (Q9Y5T5 whole entry, looked up): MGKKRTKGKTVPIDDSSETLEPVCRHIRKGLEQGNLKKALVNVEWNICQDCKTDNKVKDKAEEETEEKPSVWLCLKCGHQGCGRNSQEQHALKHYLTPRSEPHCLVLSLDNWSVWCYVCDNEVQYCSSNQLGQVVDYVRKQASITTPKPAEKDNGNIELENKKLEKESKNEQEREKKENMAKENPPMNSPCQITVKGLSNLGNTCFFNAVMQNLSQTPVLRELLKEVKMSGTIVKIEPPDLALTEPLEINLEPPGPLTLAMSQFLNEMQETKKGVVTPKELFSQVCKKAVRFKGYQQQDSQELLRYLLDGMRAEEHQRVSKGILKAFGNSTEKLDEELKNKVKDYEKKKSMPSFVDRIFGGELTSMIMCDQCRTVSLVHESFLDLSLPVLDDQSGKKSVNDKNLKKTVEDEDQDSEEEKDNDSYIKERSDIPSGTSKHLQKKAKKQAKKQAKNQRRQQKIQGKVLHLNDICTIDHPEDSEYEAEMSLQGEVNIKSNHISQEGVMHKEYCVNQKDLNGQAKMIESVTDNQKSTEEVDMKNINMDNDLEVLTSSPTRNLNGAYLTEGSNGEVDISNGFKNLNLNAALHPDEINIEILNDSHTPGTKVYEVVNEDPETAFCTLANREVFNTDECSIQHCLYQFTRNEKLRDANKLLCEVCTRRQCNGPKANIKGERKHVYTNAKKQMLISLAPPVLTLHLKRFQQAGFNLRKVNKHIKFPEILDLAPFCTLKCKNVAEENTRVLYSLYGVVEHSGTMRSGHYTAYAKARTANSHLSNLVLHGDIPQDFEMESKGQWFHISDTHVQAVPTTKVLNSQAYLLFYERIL
UniProt O00487, sequence (O00487 whole entry): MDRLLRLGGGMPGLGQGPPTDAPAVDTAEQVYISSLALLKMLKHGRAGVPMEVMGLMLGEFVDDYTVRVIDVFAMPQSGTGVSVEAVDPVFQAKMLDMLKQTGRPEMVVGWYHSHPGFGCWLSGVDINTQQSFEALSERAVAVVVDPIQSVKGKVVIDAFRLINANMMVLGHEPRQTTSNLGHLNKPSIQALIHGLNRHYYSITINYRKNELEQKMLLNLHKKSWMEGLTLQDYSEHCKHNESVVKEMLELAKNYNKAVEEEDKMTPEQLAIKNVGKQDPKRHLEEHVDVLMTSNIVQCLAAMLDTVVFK
UniProt Q9UGI0, sequence (Q9UGI0 whole entry): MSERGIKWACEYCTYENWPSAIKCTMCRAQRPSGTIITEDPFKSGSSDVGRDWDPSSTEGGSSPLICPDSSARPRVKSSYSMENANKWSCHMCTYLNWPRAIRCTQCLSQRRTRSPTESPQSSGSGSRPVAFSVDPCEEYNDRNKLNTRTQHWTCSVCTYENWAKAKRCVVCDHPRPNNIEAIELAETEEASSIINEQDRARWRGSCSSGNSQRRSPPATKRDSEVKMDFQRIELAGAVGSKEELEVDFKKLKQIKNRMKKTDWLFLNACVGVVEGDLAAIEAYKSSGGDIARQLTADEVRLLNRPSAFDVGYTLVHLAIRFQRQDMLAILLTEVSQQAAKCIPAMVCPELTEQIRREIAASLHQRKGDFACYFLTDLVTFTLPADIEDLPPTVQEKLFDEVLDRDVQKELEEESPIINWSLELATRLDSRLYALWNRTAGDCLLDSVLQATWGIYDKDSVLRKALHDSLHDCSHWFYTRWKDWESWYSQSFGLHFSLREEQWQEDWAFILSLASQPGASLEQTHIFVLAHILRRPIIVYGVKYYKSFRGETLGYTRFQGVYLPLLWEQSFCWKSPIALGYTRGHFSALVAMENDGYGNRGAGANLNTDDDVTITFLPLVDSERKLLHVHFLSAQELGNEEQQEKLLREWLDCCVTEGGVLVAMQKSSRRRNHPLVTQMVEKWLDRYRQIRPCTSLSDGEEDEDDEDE

Target	log2 ratio of Biotin-Ahx-Ub-VS probe labelling
USP24 (UniProt Q9UPU5)	-0.0634 (inactive)
OTUD6B (UniProt Q8N6M0)	-0.241 (inactive)
USP16 (UniProt Q9Y5T5)	-0.176 (inactive)
USP8 (UniProt P40818)	-0.191 (inactive)
UniProt Q9UGI0	-0.46 (inactive)
UniProt O00487	0.252 (inactive)
USP19 (UniProt O94966)	-0.227 (inactive)
USP36 (UniProt Q9P275)	-0.292 (inactive)
UniProt Q70EL2	-0.267 (inactive)

Same assay, conditions: compound concentration: 200uM; treatment time: 3 h

Target	log2 ratio of Biotin-Ahx-Ub-VS probe labelling
USP24 (UniProt Q9UPU5)	-0.175 (inactive)
OTUD6B (UniProt Q8N6M0)	-0.219 (inactive)
USP16 (UniProt Q9Y5T5)	-0.253 (inactive)
USP8 (UniProt P40818)	-0.0614 (inactive)
UniProt Q9UGI0	0.243 (inactive)
UniProt O00487	0.0206 (inactive)
USP19 (UniProt O94966)	-0.0992 (inactive)
USP36 (UniProt Q9P275)	-0.22 (inactive)
UniProt Q70EL2	0.248 (inactive)
